Data as given in the supplement of paper PMC11624193, “Coupling cellular drug-target engagement to downstream pharmacology with CeTEAM” (Nature Communications, 2024).
Structures can show the parent of a compound that is named as a salt. Values without a mark were called inactive.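 The calls were made as follows: active = log2 fold change beyond 2 SD from the library mean after excluding viability outliers; inactive = within 2 SD.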

What follows are compounds tested against PARP1 L713F-nLuc biosensor (HCT116) (UniProt P09874) (assay: PARP1 L713F-nLuc/akaLuc ratio relative to DMSO control (biosensor stabilization) (fold change); higher = more PARP1 biosensor stabilization (target engagement / stabilizer), active = hit call of the paper). Conditions: stock concentration (mM; final µM = stock mM x 1): 10; 24 h.
Chain of PARP1 L713F-nLuc biosensor (HCT116) (P09874 whole entry L713F, looked up): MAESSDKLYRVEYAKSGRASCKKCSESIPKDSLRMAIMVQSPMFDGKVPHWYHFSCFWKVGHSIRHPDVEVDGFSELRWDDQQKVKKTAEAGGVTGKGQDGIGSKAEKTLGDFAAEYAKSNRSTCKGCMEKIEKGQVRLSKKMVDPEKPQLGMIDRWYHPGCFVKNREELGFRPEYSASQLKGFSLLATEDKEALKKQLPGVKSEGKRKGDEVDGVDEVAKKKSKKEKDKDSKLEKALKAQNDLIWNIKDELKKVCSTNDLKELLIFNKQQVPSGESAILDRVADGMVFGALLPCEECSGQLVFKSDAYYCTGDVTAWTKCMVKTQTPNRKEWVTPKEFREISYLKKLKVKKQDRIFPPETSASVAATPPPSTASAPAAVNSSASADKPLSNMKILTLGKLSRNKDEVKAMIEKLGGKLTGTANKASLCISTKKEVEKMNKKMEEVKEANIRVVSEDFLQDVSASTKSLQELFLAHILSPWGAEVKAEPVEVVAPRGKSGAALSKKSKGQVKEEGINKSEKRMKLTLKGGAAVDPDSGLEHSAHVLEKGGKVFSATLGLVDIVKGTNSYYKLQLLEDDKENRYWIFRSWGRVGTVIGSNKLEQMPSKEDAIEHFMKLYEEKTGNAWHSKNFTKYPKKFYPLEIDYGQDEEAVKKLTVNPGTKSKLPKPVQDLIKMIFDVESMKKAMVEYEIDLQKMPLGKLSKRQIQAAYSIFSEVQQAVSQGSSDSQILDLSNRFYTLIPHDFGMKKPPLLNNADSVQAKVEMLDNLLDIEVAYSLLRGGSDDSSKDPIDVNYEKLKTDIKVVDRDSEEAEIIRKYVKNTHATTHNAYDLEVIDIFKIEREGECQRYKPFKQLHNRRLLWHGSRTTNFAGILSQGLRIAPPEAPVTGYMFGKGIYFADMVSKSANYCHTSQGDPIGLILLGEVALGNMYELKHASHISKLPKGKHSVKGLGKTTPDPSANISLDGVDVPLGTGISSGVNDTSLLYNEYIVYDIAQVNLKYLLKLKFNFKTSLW
For `C[C@H]1CNCCCN1S(=O)(=O)c1cccc2cncc(F)c12` [Ripasudil (K-115) hydrochloride dihydrate], the “PARP1 L713F-nLuc/akaLuc ratio” value was 1.12.
With `O=C(O)Cn1nnc(-c2ccc(CN(CCCCOc3ccc(CN4CCCC4)cc3)CCc3ccccc3)cc2)n1` the “PARP1 L713F-nLuc/akaLuc ratio” value was 1.04.
In the case of `CN1CCN(c2ccc3nc(-c4ccc5nc(-c6cccc(OCCCC(=O)NCCCN=[N+]=[N-])c6)[nH]c5c4)[nH]c3c2)CC1` [Targapremir-210], the “PARP1 L713F-nLuc/akaLuc ratio” value was 1.46.
`O=C([C@@H](Cc1cccc(C(F)(F)F)c1)NS(=O)(=O)c1cc(F)c2c(c1)CCNC2)N1CCCC1` [PFI-2 (hydrochloride)] was tested, and the “PARP1 L713F-nLuc/akaLuc ratio” value was 0.92.
`Cc1nc(Nc2cnn(C3CCNCC3)c2)nc2c1N(C)C(=O)c1cc3ccccc3cc1N2C` was tested, and the “PARP1 L713F-nLuc/akaLuc ratio” value was 0.761.
For `Cn1cnc2c(F)c(Nc3ccc(Br)cc3Cl)c(C(=O)NOCCO)cc21` [Selumetinib (AZD6244)], the “PARP1 L713F-nLuc/akaLuc ratio” value was 0.465.
In the case of `CC(NC(=O)c1ccccc1/N=C/c1c(O)ccc2ccccc12)c1ccccc1` (configuration not stated) [Sirtinol], the “PARP1 L713F-nLuc/akaLuc ratio” value was 0.699.
For `CS(=O)(=O)CCNCc1ccc(-c2ccc3ncnc(Nc4ccc(OCc5cccc(F)c5)c(Cl)c4)c3c2)o1` [Lapatinib], the “PARP1 L713F-nLuc/akaLuc ratio” value was 0.617.
For `O=C(Nc1cc(Cl)cc(Cl)c1)Nc1cc(Cl)cc(Cl)c1`, the “PARP1 L713F-nLuc/akaLuc ratio” value was 1.29.
For `CC(C)N(C[C@H]1O[C@@H](n2cnc3c(N)ncnc32)[C@H](O)[C@@H]1O)[C@H]1C[C@@H](CCc2nc3cc(C(C)(C)C)ccc3[nH]2)C1` [Pinometostat], the “PARP1 L713F-nLuc/akaLuc ratio” value was 0.649.
In the case of `Cc1nc(=O)c2cc(CN(C)c3ccc(C(=O)N[C@@H](CCC(=O)O)C(=O)O)s3)ccc2[nH]1` [Raltitrexed], the “PARP1 L713F-nLuc/akaLuc ratio” value was 1.07.
`N#CCNC(=O)c1ccc(-c2ccnc(Nc3ccc(N4CCOCC4)cc3)n2)cc1` [Momelotinib (CYT387)] was tested, and the “PARP1 L713F-nLuc/akaLuc ratio” value was 0.585.
With `CC(C)N(CCC(=O)c1ccc2ccccc2c1)Cc1ccccc1` the “PARP1 L713F-nLuc/akaLuc ratio” value was 0.841.
With `COc1cc2c(cc1OCCCN1CCCC1)N=C(N)C21CCC1` the “PARP1 L713F-nLuc/akaLuc ratio” value was 0.685.
For `O=C(O)c1ccc(-c2c[nH]c3ncc(-c4ccccc4)cc23)cc1C1CCCC1`, the “PARP1 L713F-nLuc/akaLuc ratio” value was 0.793.
In the case of `N#Cc1cc(F)cc(Oc2ccc3c(c2C(F)F)[C@@H](O)C(F)(F)S3(=O)=O)c1`, the “PARP1 L713F-nLuc/akaLuc ratio” value was 1.92.
In the case of `O=C(O)CCNC(=S)NCCCC[C@H](NS(=O)(=O)c1cccc(F)c1)C(=O)N[C@@H](Cc1c[nH]c2ccccc12)C(=O)NC1CCC1` [SIRT5 inhibitor 1], the “PARP1 L713F-nLuc/akaLuc ratio” value was 0.907.
